Bioassay records deposited in PubChem BioAssay by several laboratories.
NCOA3 inh: inhibits human SRC3 coactivator | inhibition, % at 3.6 µM | HEK293 GAL4-SRC3 luciferase reporter, luminescence | AID 588352 | actives 0.17% (n = 360,000);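 active = inhibition above a per-campaign cutoff, the mean of all compounds plus 3 SD, cut at about 60% in these data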;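 also: 0% = DMSO-treated cells and 100% = gossypol-treated cells at 36 µM; higher means less SRC3-driven luciferase light from the GAL4 reporter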
NCOA1 inh: inhibits human SRC1 coactivator. Q15788. HEK293 GAL4-SRC1 luciferase reporter, luminescence. inhibition, % at 3.6 µM. actives 0.12% (n = 360,000);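 active = inhibition above the campaign mean plus 3 SD, with each screening campaign given its own cutoff, cut at about 60% in these data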;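 also: 0% = DMSO treated cells and 100% = gossypol at 36 µM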
NR2F2 inh: inhibitors of human COUP-TFII (NR2F2) | inhibition, % at 8.6 µM | HEK293T NGFI-A luciferase reporter, luminescence | AID 686940 | P24468 | actives 0.7% (n = 370,000);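 active = inhibition above a per-plate cutoff, mean inhibition of test wells between control levels plus 3 SD, cut at about 38% in these data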;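 also: cells cotransfected with COUP-TFII expression vector driving the NGFI-A reporter; 0% = median of COUP-TF2 test wells and 100% = reporter-only cells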
SRC2 inh: human SRC2 (NCOA2) inhibition; Q15596; HEK293 GAL4-SRC2 luciferase reporter, luminescence; inhibition, % at 9 µM; actives 0.17% (n = 370,000);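 active = inhibition above the mean inhibition of all tested compounds plus 3 SD, set per campaign, cut at about 52% in these data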;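 also: 0% = DMSO treated cells and 100% = cells given Gossypol at 36 µM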
LRH-1 inv ag: inverse agonists of human LRH-1 (NR5A2); O00482; HEK293T StAR-luciferase reporter, LRH-1 transfected, 24 h; inhibition, % at 3.6 µM; actives 0.13% (n = 360,000);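 active = inhibition above the mean inhibition of all tested compounds plus 3 SD, cut at about 73% in these data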;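 also: 0% = DMSO wells and 100% = reporter-only cells lacking LRH-1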
Gli-Sufu block: Gli-Sufu pathway antagonism. Sufu-KO-LIGHT fibroblasts, Gli luciferase reporter luminescence. inhibition, % at 5 µM. actives 0.74% (n = 340,000). AID 588413;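 active = inhibition above about 55%, limit read from the data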;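 also: 0% = DMSO-treated cells and 100% = wells with medium but no cells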
Gal4-VP16 ctr: counter-screen for COUP-TFII antagonists: inhibitors of VP16 | shares compounds with NR2F2 inh | AID 687007 | actives 25% (n = 2,500) | inhibition, % at 8.5 µM | HEK293 Gal4-VP16 luciferase reporter, luminescence; in the data active = inhibition above about 13%
NR2F2 inh conf: COUP-TFII (NR2F2) inhibition, confirmation assay | HEK293 NGFI-A luciferase reporter, luminescence | inhibition, % at 8.5 µM | AID 687008 | shares compounds with NR2F2 inh | actives 45% (n = 2,500);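 active = mean inhibition over three repeats above a set limit taken from the earlier primary screen, cut at about 38% in these data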;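 also: 100% = cells given the luciferase reporter alone without the COUP-TF2 vector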
An asterisk follows results filed as active. The list is not random: actives were taken first. Their share in the collection is about 1.2%.

`COc1cc(NC(=O)COc2cc(O)c3c(c2)OC(C)(C)CC3=O)cc(OC)c1OC` gave NCOA3 inh 51, NCOA1 inh 43, NR2F2 inh 81*, SRC2 inh 36, LRH-1 inv ag 59, Gli-Sufu block 70*, Gal4-VP16 ctr 3 and NR2F2 inh conf 81*.
Screening Cn1nc(C(C)(C)C)cc1C(=O)N1CCCCC1c1cc(C(=O)Nc2ccccc2Cl)no1 (stereo not drawn) returned NCOA3 inh 10, NCOA1 inh 7, NR2F2 inh 48*, SRC2 inh 43, LRH-1 inv ag 13, Gal4-VP16 ctr 0 and NR2F2 inh conf 17.
COc1ccc2c(c1)CCCN2C(=O)C1CCCN(S(=O)(=O)c2ccc(C(C)(C)C)cc2)C1 (stereo not drawn) was read as NR2F2 inh 48*, SRC2 inh 36, Gal4-VP16 ctr 5 and NR2F2 inh conf 19.
For Cc1ccc(Oc2ccc(C(=O)NCc3ccncc3)cc2)cc1 the results were NCOA3 inh 16, NCOA1 inh 26, NR2F2 inh 74*, SRC2 inh 45, LRH-1 inv ag 63, Gli-Sufu block 20, Gal4-VP16 ctr -7 and NR2F2 inh conf 41*.
For COc1ccc(C=C2CS(=O)(=O)CC(=Cc3ccc(OC)cc3)C2=O)cc1 the results were NCOA3 inh 40, NCOA1 inh 36, NR2F2 inh 71*, SRC2 inh 3, LRH-1 inv ag 53, Gal4-VP16 ctr 47* and NR2F2 inh conf 65*.
Screening CCOc1ccc(-n2c(SCc3cccc4ccccc34)nnc2-c2ccc(C)cc2)cc1 returned NR2F2 inh 35 and SRC2 inh 13.
Nc1ccc(F)c(CN2CCN(c3ncc(Cc4ccccc4)cn3)CC2)c1 was read as NR2F2 inh 22 and SRC2 inh 28.
For COC(=O)[C@]12C[C@H](CC(=O)NCc3cccs3)C(=O)N(Cc3cccc4ccccc34)C1=C[C@H](C1CCCC1)O[C@@H]2C the results were NR2F2 inh 5 and SRC2 inh -2.
`COC(=O)c1ccc(Oc2ccc(S(=O)(=O)N3CCCCC3)cc2N)cc1` gave NCOA3 inh 9, NCOA1 inh 14, NR2F2 inh 39*, SRC2 inh 3, LRH-1 inv ag 17, Gli-Sufu block 13, Gal4-VP16 ctr -4 and NR2F2 inh conf 26.
Screening CC(=O)/C(N=Nc1ccc2c(c1)OCO2)=C(\C)O returned NCOA3 inh -48, NCOA1 inh -35, NR2F2 inh -14, SRC2 inh -33, LRH-1 inv ag -16 and Gli-Sufu block -58.
Screening CCc1ccc(NC(=O)C2=CC(c3ccc(OC)c(OC)c3)=NS(=O)(=O)N2C)cc1 returned NCOA3 inh 7, NCOA1 inh -4, NR2F2 inh 38*, SRC2 inh 11, LRH-1 inv ag 21, Gli-Sufu block -20, Gal4-VP16 ctr -2 and NR2F2 inh conf 26.
For CCOc1ccc(/C=C2\NCCc3cc(OCC)c(OCC)cc32)cc1OCC the results were NR2F2 inh 24 and SRC2 inh 27.
For O=C(Nc1ccc(Oc2ccccc2)cc1)c1csc([C@@H]2O[C@H](CO)[C@@H](O)[C@H]2O)n1 the results were NCOA3 inh -15, NCOA1 inh 33, NR2F2 inh 66*, SRC2 inh 28, LRH-1 inv ag 37, Gal4-VP16 ctr 7 and NR2F2 inh conf 51*.
For O=C1N(c2ccccc2)C[C@@H]2C[C@@H](c3cc4ccccc4o3)N3CCC[C@@]123 the results were NCOA3 inh 88*, NCOA1 inh 90*, NR2F2 inh 80*, SRC2 inh 54*, LRH-1 inv ag 95*, Gli-Sufu block 76*, Gal4-VP16 ctr 9 and NR2F2 inh conf 74*.
CCn1nc(C)c(CNC(=O)c2cc(COc3ccc(F)cc3Cl)on2)c1C was read as NCOA3 inh 42, NCOA1 inh 27, NR2F2 inh 41*, SRC2 inh 33, LRH-1 inv ag 11, Gli-Sufu block 15, Gal4-VP16 ctr 9 and NR2F2 inh conf 44*.
CCCC(=O)NC(NC(=S)Nc1c(C)n(C)n(-c2ccccc2)c1=O)C(Cl)(Cl)Cl (stereo not drawn) was read as NCOA3 inh 1, NCOA1 inh 0, NR2F2 inh 2, SRC2 inh 13, LRH-1 inv ag 13 and Gli-Sufu block 2.
For CCOC(=O)C1(Cc2ccc(Cl)cc2)CCN(C(=O)c2sc(C)nc2C)CC1 the results were NCOA3 inh 20, NCOA1 inh 1, NR2F2 inh 42*, SRC2 inh 24, LRH-1 inv ag -3, Gli-Sufu block 21, Gal4-VP16 ctr 10 and NR2F2 inh conf 26.
COc1cc(OC)c(OC)cc1CNc1cc(C)ccc1OC was read as NCOA3 inh 27, NCOA1 inh 9, NR2F2 inh 39*, SRC2 inh 29, LRH-1 inv ag 26, Gli-Sufu block -13, Gal4-VP16 ctr 7 and NR2F2 inh conf 18.
CN(C)CCC(=O)N1C/C(=C/c2ccccc2)C(=O)/C(=C\c2ccccc2)C1 was read as NCOA3 inh -6, NCOA1 inh -58, NR2F2 inh 79*, SRC2 inh 64*, LRH-1 inv ag 81*, Gli-Sufu block 19, Gal4-VP16 ctr 81* and NR2F2 inh conf 87*.
`C[C@H]1[C@@H](OC(=O)N2CCCC2)CC[C@@]23CCCN2C(=O)CCC[C@@H]13` gave NR2F2 inh 0.
Screening Cc1ccc(-n2ncc3c2CCCC3NC(=O)CCC2=NNC(=O)CC2)cc1C (stereo not drawn) returned NCOA3 inh 1, NCOA1 inh -10, NR2F2 inh 8, SRC2 inh -1, LRH-1 inv ag 1 and Gli-Sufu block 9.
Nc1[nH]c(C(=O)c2ccccc2)c(-c2ccc(Cl)cc2)c1C(=O)c1c[nH]c2ccccc12 was read as NR2F2 inh -16 and SRC2 inh -9.
`O=C(CSC1=NCCS1)Nc1ccc2ccccc2c1` gave NCOA3 inh -3, NCOA1 inh -9, NR2F2 inh -26, SRC2 inh -13, LRH-1 inv ag -3 and Gli-Sufu block -4.
For CC(=C\C=O)/C(C)=C/CC[C@@H]1O[C@@H]2C[C@@H]3O[C@](C)(C[C@H]4C[C@H](O)[C@@H]5O[C@@H]6C[C@H](O)[C@@H](C)O[C@@]6(C)CC[C@H]5O4)[C@@H](O)CC[C@@]3(C)O[C@H]2[C@@H](O)[C@@H]1C the results were NR2F2 inh 6.
Screening Cc1ccc(-c2nc3ccccc3o2)cc1NC(=O)Cc1cccs1 returned NCOA3 inh -31, NCOA1 inh 0, NR2F2 inh -9, SRC2 inh -6, LRH-1 inv ag 23 and Gli-Sufu block -3.
